# Test results as given in PubChem BioAssay (NCATS).
# Inconclusive results are not listed. A call without a number means that no potency is given here. The source made the active and inactive calls. Unless noted, the call rests on the fitted dose curve; in most records, active means well fitted curve in the direction sought with a large enough effect; inconclusive means small, poorly fitted or top-dose-only effect, or another doubt; inactive means no such curve, though single readings can be large; an effect the other way counts as inactive or inconclusive.
# Experiments:
# [1] = Primary qHTS for inhibitors of nuclear receptor binding SET domain protein 2 (NSD2) in an RCH-ACV wild type WT cells (2C) (AID 1645877); further: nearly all actives have a fitted effect of over 70% in size; further: potency means the concentration at half of the fitted maximal effect
# [2] = Primary qHTS for inhibitors of nuclear receptor binding SET domain protein 2 (NSD2) in an isogenic RCH-ACV NSD2 p.E1099K mutant (9B) (AID 1645876); further: nearly all actives have a fitted effect of over 70% in size
# [3] = target: Catechol O-methyltransferase (Homo sapiens) (UniProt P21964); assay: Confirmatory Screen for Target Class Profiling of Small Molecule Inhibitors of Methyltransferases (AID 1745852; calls by dose curve; further: potency means the concentration at half of the fitted maximal effect); settings: MTase-Glo luminescence, SAH detection, recombinant enzyme; measured here: COMT max response; stronger effect = lower value
# Catechol O-methyltransferase (Homo sapiens), sequence (P21964 whole entry, looked up): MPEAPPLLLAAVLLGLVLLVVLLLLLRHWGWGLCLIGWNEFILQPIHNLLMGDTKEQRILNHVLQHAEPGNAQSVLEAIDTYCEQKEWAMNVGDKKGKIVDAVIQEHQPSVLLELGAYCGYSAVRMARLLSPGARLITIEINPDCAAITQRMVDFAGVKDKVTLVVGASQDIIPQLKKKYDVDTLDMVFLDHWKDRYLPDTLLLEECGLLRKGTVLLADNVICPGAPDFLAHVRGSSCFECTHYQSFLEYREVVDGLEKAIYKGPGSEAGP
# [4] = target: Guanidinoacetate N-methyltransferase (Homo sapiens) (UniProt Q14353); assay: as above; settings: activity change, negative = inhibition: at 57.3 µM (top of the series) unless noted
# [5] = target: Nicotinamide N-methyltransferase (Homo sapiens) (UniProt P40261); assay: as above; settings: MTase-Glo luminescence, SAH detection, recombinant enzyme; measured here: NNMT max response; stronger effect = lower value
# Nicotinamide N-methyltransferase (Homo sapiens), sequence (P40261 whole entry, looked up): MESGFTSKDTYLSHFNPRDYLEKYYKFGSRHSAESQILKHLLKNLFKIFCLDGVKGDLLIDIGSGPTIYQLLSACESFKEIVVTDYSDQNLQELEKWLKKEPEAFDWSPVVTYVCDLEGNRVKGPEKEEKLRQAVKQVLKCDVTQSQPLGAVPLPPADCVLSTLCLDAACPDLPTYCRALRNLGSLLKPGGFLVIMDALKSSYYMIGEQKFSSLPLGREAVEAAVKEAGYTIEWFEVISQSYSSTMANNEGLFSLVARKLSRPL
# [6] = target: Phenylethanolamine N-methyltransferase (Homo sapiens) (UniProt P11086); assay: as above; settings: MTase-Glo luminescence, SAH detection, recombinant enzyme; measured here: PNMT max response; stronger effect = lower value
# Phenylethanolamine N-methyltransferase (Homo sapiens), sequence (P11086 whole entry, looked up): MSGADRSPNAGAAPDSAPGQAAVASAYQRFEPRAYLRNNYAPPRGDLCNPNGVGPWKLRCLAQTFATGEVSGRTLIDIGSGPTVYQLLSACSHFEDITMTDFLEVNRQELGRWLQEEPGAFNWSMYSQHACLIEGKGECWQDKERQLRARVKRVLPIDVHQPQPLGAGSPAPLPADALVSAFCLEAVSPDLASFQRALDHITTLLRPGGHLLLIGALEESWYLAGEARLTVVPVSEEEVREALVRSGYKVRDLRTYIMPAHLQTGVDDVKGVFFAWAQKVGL
# [7] = NCATS anti-infectives library activity on HEK293 viability as a counter-qHTS vs the C. elegans viability qHTS (AID 1745854);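 further: HEK293 cells exposed to compounds for 24 hr before the viability read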
# Procedure, shortened: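 Compound titrations (final up to 41.7 uM) were incubated with HEK293 cells for 24 hr at 37C under 5% CO2. Viable cells were quantified with CellTiter-Glo after 10 min at ambient temperature.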
# [8] = HepG2 viability counterscreen (readout 2: ATP content) against the NCATS DSHEA and TCM libraries (AID 1794840);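 further: HepG2 cells exposed to substances for about 24 h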
# Procedure, shortened: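 HepG2 cells (1,000 cells/well) attached ~4 h, then treated ~24 h at 37C with substances. Protease activity read by GF-AFC (25 uM final, 30 min, Ex/Em 380/510 nm); ATP content then by CellTiter-Glo luminescence.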
# [9] = Viability counterscreen for antagonist of constitutive androstane receptor (CAR) against the NCATS DSHEA and TCM libraries (AID 1794837);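 further: compound exposure lasted 24 h before viability reading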
# Procedure, shortened: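 HepG2-CYP2B6-hCAR cells (2,500/well) were allowed to attach for 5 h, then exposed to compounds with 48 uM CITCO for 24 h at 37C. Viability was read by CellTiter-Fluor fluorescence after 1 h.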
# [10] = Viability counterscreen for agonist of constitutive androstane receptor (CAR) against the NCATS DSHEA and TCM libraries (AID 1794838)
# Procedure, shortened: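 HepG2-CYP2B6-hCAR cells (2,500/well) attached 5 h, then got compounds plus 0.75 uM PK11195 final. After 24 h at 37C, viability read by CellTiter-Fluor fluorescence (Ex/Em 405/540 nm).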
# [11] = target: Nuclear receptor subfamily 1 group I member 3 (Homo sapiens) (UniProt Q14994); assay: Primary qHTS for agonist of constitutive androstane receptor (CAR) against the NCATS DSHEA and TCM libraries (AID 1794839);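 further: HepG2 cells expressing human CAR with a CYP2B6 reporter plus PK11195 antagonist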
# Nuclear receptor subfamily 1 group I member 3 (Homo sapiens), sequence (Q14994 whole entry, looked up): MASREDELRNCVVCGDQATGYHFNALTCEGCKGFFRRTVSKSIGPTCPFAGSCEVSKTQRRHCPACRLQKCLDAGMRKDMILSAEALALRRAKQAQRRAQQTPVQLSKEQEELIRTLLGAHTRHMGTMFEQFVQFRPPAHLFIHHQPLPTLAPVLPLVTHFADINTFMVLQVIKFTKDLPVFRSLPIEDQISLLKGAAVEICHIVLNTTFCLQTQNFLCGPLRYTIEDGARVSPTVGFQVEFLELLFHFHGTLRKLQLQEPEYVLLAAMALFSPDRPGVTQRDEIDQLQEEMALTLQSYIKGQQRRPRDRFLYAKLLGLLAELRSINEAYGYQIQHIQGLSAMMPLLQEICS
# Procedure, shortened: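 HepG2-CYP2B6-hCAR cells (2,500/well) were attached for 5 h, then treated for 24 h at 37 °C with compounds plus 0.75 µM PK11195. Luciferase luminescence (ONE-Glo) was read, with CellTiter-Fluor viability (Ex/Em 405/540 nm).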
# [12] = NCATS anti-infectives library activity on the primary C. elegans qHTS viability assay (AID 1745855; calls by dose curve); settings: C. elegans worm area imaging, day 7; at 41.8 µM (top of the series)
# Procedure, shortened: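 Titration-based screen in worms: eggs hatched overnight in M9, L1 larvae fed TOP10 capsules in S medium with compound, incubated 21 °C for 7 days; fluorescent objects gated by size and intensity at days 0, 3 and 7.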
# [13] = target: Rap guanine nucleotide exchange factor 3 (Homo sapiens) (UniProt O95398); assay: Confirmatory qHTS for antagonist of cAMP-regulated guanine nucleotide exchange factor 3 (EPAC1) (AID 1645880); settings: EPAC1 Rap1B-BODIPY-GDP exchange, fluorescence; further: potency means the concentration at half of the fitted maximal effect; nearly all actives have a fitted effect of over 55% in size
# Rap guanine nucleotide exchange factor 3 (Homo sapiens), sequence (O95398 whole entry, looked up): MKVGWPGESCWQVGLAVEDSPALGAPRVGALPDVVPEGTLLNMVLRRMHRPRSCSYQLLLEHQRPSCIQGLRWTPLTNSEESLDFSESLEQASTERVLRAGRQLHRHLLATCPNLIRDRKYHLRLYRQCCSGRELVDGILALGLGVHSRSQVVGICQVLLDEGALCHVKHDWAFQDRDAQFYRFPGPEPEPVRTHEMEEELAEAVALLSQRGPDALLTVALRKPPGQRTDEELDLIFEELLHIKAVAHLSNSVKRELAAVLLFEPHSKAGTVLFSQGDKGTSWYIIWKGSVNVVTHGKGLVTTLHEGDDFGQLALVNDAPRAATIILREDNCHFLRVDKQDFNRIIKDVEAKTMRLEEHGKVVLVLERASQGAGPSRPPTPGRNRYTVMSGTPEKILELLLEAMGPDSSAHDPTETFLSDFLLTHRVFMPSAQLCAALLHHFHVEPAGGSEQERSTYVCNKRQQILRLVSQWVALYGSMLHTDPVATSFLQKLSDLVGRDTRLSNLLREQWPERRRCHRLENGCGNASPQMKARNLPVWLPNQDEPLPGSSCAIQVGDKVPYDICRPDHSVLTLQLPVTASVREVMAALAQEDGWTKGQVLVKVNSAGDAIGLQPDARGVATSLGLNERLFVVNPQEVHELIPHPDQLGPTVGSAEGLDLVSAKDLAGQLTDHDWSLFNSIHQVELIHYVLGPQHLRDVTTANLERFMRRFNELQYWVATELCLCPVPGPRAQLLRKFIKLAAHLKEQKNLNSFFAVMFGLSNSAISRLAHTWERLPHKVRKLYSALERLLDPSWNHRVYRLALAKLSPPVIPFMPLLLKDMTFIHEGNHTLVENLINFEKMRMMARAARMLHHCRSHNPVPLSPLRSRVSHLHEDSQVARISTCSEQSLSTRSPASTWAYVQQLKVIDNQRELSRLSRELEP
# Procedure, shortened: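 Released BODIPY-GDP fluoresces less than Rap1-bound BODIPY-GDP; the signal is followed at 480/540 nm at 5-min intervals over 30 min, after 5 min at room temperature. Reactions contain 100 nM EPAC1, 250 nM RAP1B-BODIPY-GDP and 50 uM GDP; results are normalized to ATA and DMSO.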
# [14] = target: Rap guanine nucleotide exchange factor 3 (Homo sapiens) (UniProt O95398); assay: Confirmatory qHTS for agonist of cAMP-regulated guanine nucleotide exchange factor 3 (EPAC1) (AID 1645881);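 further: EPAC1 catalysed release of BODIPY-GDP from Rap1B seen as fluorescence loss; nearly all actives have a fitted effect of over 75% in size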
# [15] = target: Rap guanine nucleotide exchange factor 4 (Homo sapiens) (UniProt Q8WZA2); assay: Confirmatory qHTS for agonist of cAMP-regulated guanine nucleotide exchange factor 4 (EPAC2) (AID 1645884);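 further: nucleotide exchange releases bodipy-GDP from Rap1 and this lowers its fluorescence; nearly all actives have a fitted effect of over 65% in size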
# Rap guanine nucleotide exchange factor 4 (Homo sapiens), sequence (Q8WZA2 whole entry, looked up): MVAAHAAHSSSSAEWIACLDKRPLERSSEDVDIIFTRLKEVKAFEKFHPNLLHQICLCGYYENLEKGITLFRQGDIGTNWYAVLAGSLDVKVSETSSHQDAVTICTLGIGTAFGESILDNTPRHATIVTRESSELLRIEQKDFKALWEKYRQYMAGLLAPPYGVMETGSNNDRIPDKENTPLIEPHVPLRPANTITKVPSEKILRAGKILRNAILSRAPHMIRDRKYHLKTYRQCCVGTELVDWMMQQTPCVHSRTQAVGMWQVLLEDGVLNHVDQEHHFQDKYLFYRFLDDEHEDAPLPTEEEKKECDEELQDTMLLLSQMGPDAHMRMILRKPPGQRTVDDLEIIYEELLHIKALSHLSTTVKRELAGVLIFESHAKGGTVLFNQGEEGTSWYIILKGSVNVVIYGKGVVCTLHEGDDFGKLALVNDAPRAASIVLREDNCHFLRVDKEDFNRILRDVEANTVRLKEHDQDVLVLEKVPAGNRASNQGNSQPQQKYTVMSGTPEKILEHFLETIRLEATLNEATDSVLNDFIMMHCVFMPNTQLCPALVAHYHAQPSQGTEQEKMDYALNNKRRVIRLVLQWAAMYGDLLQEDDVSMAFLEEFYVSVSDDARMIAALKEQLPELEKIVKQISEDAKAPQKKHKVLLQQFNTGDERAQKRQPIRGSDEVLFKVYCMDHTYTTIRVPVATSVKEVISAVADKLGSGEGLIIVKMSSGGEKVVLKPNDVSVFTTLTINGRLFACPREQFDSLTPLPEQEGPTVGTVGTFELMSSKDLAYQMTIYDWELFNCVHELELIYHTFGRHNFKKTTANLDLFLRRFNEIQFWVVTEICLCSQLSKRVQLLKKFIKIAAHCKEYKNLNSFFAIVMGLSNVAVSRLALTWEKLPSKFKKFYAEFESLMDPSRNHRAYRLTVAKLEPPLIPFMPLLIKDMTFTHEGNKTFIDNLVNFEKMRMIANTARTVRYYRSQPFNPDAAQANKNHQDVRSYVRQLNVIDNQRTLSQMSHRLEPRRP
# [16] = target: Rap guanine nucleotide exchange factor 4 (Homo sapiens) (UniProt Q8WZA2); assay: Confirmatory qHTS for antagonist of cAMP-regulated guanine nucleotide exchange factor 4 (EPAC2) (AID 1645885); further: potency means the concentration at half of the fitted maximal effect; nearly all actives have a fitted effect of over 25% in size
smiles,measurement,setting,value
CCC(=O)O[C@]1(C(=O)CCl)[C@@H](C)C[C@H]2[C@@H]3C[C@H](F)C4=CC(=O)C=C[C@]4(C)[C@@]3(F)[C@@H](O)C[C@@]21C,Potency,[1],inactive
C=C[C@](C)(CC/C=C(\C)C(=O)O)O[C@@H]1OC[C@H](O)[C@H](O)[C@H]1O,Potency,[2],inactive
same,Potency,[1],inactive
same,activity,[3],-82.9%
same,"activity change, negative = inhibition",[4],-1.98%
same,activity,[5],-0.767%
same,activity,[6],0.753%
COc1ccc(/C=C/C(=O)O[C@@H]2[C@@H](OC(C)=O)[C@@H](OC(C)=O)[C@H](O[C@H]3[C@@H]4C=CO[C@@H](O[C@@H]5O[C@H](CO)[C@@H](O)[C@H](O)[C@H]5O)[C@@H]4[C@@]4(CO)O[C@@H]34)O[C@H]2C)cc1O,Potency,[2],inactive
same,Potency,[1],inactive
same,activity,[3],-68.6%
same,"activity change, negative = inhibition",[4],-5.06% [at 19.1 µM]
same,activity,[5],-11.7%
same,activity,[6],-9.65%
Cc1c(-c2ccnn2C)cc(C(=O)NCc2ccc(S(C)(=O)=O)cn2)c(=O)n1-c1cccc(C(F)(F)F)c1,Potency,[2],inactive
same,Potency,[1],inactive
same,outcome,[7],inactive
CC1=CC(=O)C2C(C)(C)CCCC2(C)C12CCC1(COC(=O)C1)O2 (stereo not given),activity,[3],-85.5%
same,"activity change, negative = inhibition",[4],2.41%
same,activity,[5],-1.78%
same,activity,[6],3.04%
COc1cc(/C=C/c2cc(O)cc(O[C@@H]3O[C@H](CO)[C@@H](O)[C@H](O)[C@H]3O)c2)ccc1O,activity,[3],-45%
same,"activity change, negative = inhibition",[4],0.569% [at 29.8 µM]
same,activity,[5],-2.24%
same,activity,[6],1.65%
CC1=CCC(C(C)(C)O)CC1 (stereo not given),outcome,[8],inactive
OC[C@H]1O[C@@H](Oc2ccc(O)c3cccc(O)c23)[C@H](O)[C@@H](O)[C@@H]1O,activity,[3],-82.3%
same,Potency,[4],16.8 µM (active)
same,activity,[5],-18.4%
same,activity,[6],-70.9%
OC[C@H]1O[C@@H](Oc2cc(O)cc(/C=C/c3ccc(O)cc3)c2)[C@H](O)[C@@H](O)[C@@H]1O,outcome,[7],inactive
CC1=C(/C=C/C(C)=C/C=C/C(C)=C/CO)C(C)(C)CCC1,outcome,[9],inactive
same,outcome,[10],inactive
same,outcome,[8],inactive
C=C(C)[C@H]1C[C@@H](O)C(=C)CC[C@@H](O)C(=C)[C@@H](O)C1,Potency,[2],inactive
same,Potency,[1],inactive
same,activity,[3],-67%
same,"activity change, negative = inhibition",[4],0%
same,activity,[5],4.34%
same,activity,[6],4.62%
COC(=O)C1=CO[C@@H](O[C@@H]2O[C@H](CO)[C@@H](O)[C@H](O)[C@H]2O)[C@@H]2[C@@H](C)[C@@H](O)C[C@H]12,Potency,[2],inactive
same,Potency,[1],inactive
same,outcome,[7],inactive
Oc1cc(O)c2c(c1)OC(c1ccc(O)c(O)c1)C(O)C2 (stereo not given),outcome,[8],inactive
O=C(O)[C@H]1CCCC[C@H]1C(=O)N1CCc2ccccc2[C@H]1CN1C(=O)c2ccccc2C1=O,Potency,[1],inactive
Nc1c(Br)cc(Br)cc1CNC1CCC(O)CC1 (stereo not given),Potency,[1],inactive
NCCOCCOCCNC(=O)Cc1ccc(Nc2nc(NCc3ccc(F)cc3)nc(NCC3CCCCC3)n2)cc1,Potency,[1],16.3 µM (active)
COC1C2=C(COC2=O)C2(C)CCCC(C)(CO)C2C1OC(=O)c1ccccc1 (stereo not given),Potency,[1],inactive
CC(CO[C@@H]1O[C@H](COC(=O)/C=C/c2ccc(O)c(O)c2)[C@@H](O)[C@H](O)[C@H]1O)C1(O)COC(=O)C1 (stereo not given in full),Potency,[1],inactive
CC1=C(/C=C/C(C)=C/C=C/C(C)=C/C=C/C=C(C)/C=C/C=C(C)/C=C/C2=C(C)CCCC2(C)C)C(C)(C)CCC1,Potency,[1],18.6 µM (active)
same,outcome,[9],inactive
same,outcome,[10],inactive
same,outcome,[11],inactive
same,outcome,[8],inactive
CCOc1nc2cccc(C(=O)O)c2n1Cc1ccc(-c2ccccc2-c2noc(=O)[nH]2)cc1,Potency,[2],inactive
same,Potency,[1],inactive
same,outcome,[7],inactive
same,outcome,[12],inactive
CCCOc1ccn2c(C(C)=O)cc(-c3ccccc3S(C)(=O)=O)c2c1,Potency,[1],18.6 µM (active)
OC1COC(OCC2OC(OCCc3ccccc3)C(O)C(O)C2O)C(O)C1O (stereo not given),Potency,[2],inactive
same,Potency,[1],inactive
same,activity,[3],-64.8%
same,"activity change, negative = inhibition",[4],0% [at 29.8 µM]
same,activity,[5],0%
same,activity,[6],0%
C[C@@H]1CC[C@]2(C)C3(C)CC[C@@]2(OC3=O)[C@@]12C[C@H](c1ccoc1)OC2=O,Potency,[1],inactive
COc1cc(/C=C/C(=O)OC2CC(OC(C)=O)C(OC(C)=O)C3C2CCC2C(=O)OC(c4ccoc4)CC23C)ccc1O[C@@H]1O[C@H](CO)[C@@H](O)[C@H](O)[C@H]1O (stereo not given in full),Potency,[1],inactive
CC(Cc1ccc(O)c(O)c1)C(C)Cc1ccc(O)c(O)c1 (stereo not given),Potency,[13],31.4 µM (active)
same,outcome,[14],inactive
same,outcome,[15],inactive
same,Potency,[16],55.5 µM (active)
C=CC(C)(O)CC/C=C(/C)C(=O)OC1C(OC2OCC(OC3OC(CO)C(O)C(O)C3O)C(OC3OCC(O)C(OC4OC(C)C(O)C(O)C4O)C3O)C2O)COC(OC(=O)C23CCC(C)(C)CC2C2=CCC4C5(C)CCC(OC6OC(CO)C(OC7OC(CO)C(O)C(OC8OCC(O)C(O)C8O)C7O)C(O)C6O)C(C)(C)C5CCC4(C)C2(C)CC3O)C1O (stereo not given),"activity change, negative = cell killing",[1],-25% [at 4.96 µM] (inactive)
COc1cc(C2OCC3C(c4ccc(OC5OC(CO)C(O)C(O)C5O)c(OC)c4)OCC23)ccc1O (stereo not given),Potency,[1],inactive
N[C@H]1C[C@H]1c1ccc(-c2cccc(O)c2)cc1,Potency,[2],inactive
same,Potency,[1],inactive
same,outcome,[7],inactive
same,outcome,[12],inactive
CCOC(=O)[C@H]1O[C@@H]1C(=O)N[C@@H](CC(C)C)C(=O)NCCC(C)C,Potency,[2],inactive
same,Potency,[1],inactive
same,outcome,[7],inactive
same,outcome,[12],inactive
